Data as given in PubChem BioAssay.
“And” between values parts separate entries of the source, which are not always exact repeats. Equal values may be shown once. Some structures have more than one record in an assay (separate samples or runs), and their calls can disagree. The source made the active and inactive calls.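 The calls were made as follows, unless noted: active = mean z-score across replicates of 1.96 or higher in either the MELAS or the Rieske mutant cell line; inactive = the rest.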

Tests used:
[1] = biological target: NAD(+) hydrolase SARM1 (Homo sapiens) (UniProt Q6SZW1); assay: SARM1 TIR NADase inhibitors, cell lysate, NAD-Glo luminescence (AID 1508614;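 active = compound whose remaining NAD level is above about 45 nM, limit read from the data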;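 also: higher remaining NAD means stronger inhibition of SARM1 NADase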); details: SAM-TIR HEK293T lysate NADase, at 1 µM, stronger effect = higher value
Chain of NAD(+) hydrolase SARM1 (Homo sapiens) (Q6SZW1 whole entry, looked up, the tested form may be a part): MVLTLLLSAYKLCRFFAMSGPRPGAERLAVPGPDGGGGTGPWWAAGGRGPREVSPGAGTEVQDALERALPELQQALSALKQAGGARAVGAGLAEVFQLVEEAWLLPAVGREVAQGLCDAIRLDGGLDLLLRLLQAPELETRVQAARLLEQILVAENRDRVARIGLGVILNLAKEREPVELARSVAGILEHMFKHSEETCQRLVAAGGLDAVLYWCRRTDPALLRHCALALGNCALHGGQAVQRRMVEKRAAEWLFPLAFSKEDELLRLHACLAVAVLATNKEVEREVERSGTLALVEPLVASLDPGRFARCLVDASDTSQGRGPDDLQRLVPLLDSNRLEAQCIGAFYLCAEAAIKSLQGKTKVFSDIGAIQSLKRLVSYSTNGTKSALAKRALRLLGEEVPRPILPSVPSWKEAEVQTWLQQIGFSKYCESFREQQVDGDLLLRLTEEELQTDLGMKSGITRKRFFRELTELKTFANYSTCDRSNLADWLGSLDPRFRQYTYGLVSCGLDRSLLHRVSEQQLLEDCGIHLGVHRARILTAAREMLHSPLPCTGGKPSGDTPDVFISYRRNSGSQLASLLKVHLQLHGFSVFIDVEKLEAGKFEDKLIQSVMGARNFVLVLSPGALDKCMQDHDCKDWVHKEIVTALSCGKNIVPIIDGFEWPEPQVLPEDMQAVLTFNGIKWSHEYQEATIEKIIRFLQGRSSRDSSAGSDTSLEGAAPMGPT

[2] = biological target: Mitogen-activated protein kinase 7 (Homo sapiens) (UniProt Q13164); assay: ERK5 transactivation activators in reporter cells, primary screen, cell-based, HTS (AID 1508626;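 active = luciferase signal above three times the same-plate solvent-only control wells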;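 also: luciferase driven by Gal4-ERK5 fusion binding five Gal4 sites before minimal TATA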); details: HeLa Gal4-ERK5 transactivation, 18 h, at 5 µM, stronger effect = higher value
Chain of Mitogen-activated protein kinase 7 (Homo sapiens) (Q13164 whole entry, looked up, the tested form may be a part): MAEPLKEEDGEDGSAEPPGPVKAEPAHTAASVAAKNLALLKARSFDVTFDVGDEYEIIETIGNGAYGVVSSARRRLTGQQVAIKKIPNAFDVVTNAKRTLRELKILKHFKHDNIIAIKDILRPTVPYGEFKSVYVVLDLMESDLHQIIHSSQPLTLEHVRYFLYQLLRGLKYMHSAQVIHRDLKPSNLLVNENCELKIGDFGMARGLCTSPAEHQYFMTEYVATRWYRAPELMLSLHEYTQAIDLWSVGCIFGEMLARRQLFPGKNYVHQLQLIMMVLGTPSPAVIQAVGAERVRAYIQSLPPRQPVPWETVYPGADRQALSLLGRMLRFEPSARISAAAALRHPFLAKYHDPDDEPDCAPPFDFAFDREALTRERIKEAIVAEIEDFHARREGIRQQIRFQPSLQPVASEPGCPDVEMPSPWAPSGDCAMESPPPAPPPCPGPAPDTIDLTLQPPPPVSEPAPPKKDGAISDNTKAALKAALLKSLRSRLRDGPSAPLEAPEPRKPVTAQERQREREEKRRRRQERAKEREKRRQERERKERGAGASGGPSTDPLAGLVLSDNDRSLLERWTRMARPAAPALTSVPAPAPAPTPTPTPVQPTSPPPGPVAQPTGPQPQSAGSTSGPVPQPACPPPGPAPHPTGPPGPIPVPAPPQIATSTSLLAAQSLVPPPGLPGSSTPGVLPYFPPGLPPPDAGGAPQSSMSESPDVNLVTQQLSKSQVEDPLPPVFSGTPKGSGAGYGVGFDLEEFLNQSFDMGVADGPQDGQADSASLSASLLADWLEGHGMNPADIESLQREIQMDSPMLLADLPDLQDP

[3] = survival rescue of mitochondrial mutant cells in low glucose, primary screen, MELAS cybrids, Rieske KO mouse fibroblasts, CellTiter-Glo (AID 1508586);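 also: z relative to plate mean and SD of compound and empty wells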
[4] = viability rescue of complex I mutant cybrids, primary screen, cell-based, galactose medium, ATP luminescence (AID 1645843;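 active = z-score of at least 1.8 in each of two replicates, scored against plate mean and spread of sample wells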;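 also: positive z means more ATP and so rescue of galactose-driven cybrid death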); details: complex I mutant cybrid cells, 72 h, stronger effect = higher value
[5] = MELAS cybrid survival, CellTiter-Glo 48 h, stronger effect = higher value
[6] = Rieske KO mouse fibroblast survival, CellTiter-Glo 72 h

SMILES	remaining NAD [1]	luciferase signal [2]	z-score [3, 5]	z-score [3, 6]	z-score [4]
C[C@@H]1C[C@H]2[C@@H]3CCC4=CC(=O)C=C[C@]4(C)[C@@]3(F)[C@@H](O)C[C@]2(C)[C@H]1C(=O)CO	10 nM (inactive)	32 AU (inactive)	–	–	–
Nc1ccc(N=Nc2ccccc2)c(N)n1	10 nM (inactive)	464 AU (active)	3.05 (active) and 0.049 (inactive) and 2.48 (active)	0.473 and -0.21 and 1.1	-0.225 (inactive)
O=C1O[C@H](CO)[C@@H](O)[C@H](O)[C@H]1O	10 nM (inactive)	16 AU (inactive)	–	–	–
COc1ccc(CCN2CCC(Nc3nc4ccccc4n3Cc3ccc(F)cc3)CC2)cc1	10 nM (inactive)	84 AU (inactive)	-0.668 (inactive) and -0.11 (inactive)	-1.26 and 1.21	-0.615 (inactive) and -2.45 (inactive)
CN(C)C(=O)Nc1ccc(Cl)c(Cl)c1	–	260 AU (active)	–	–	–
CC(=O)Oc1c(C)c(C)c2c(c1C)CC[C@@](C)(CCC[C@H](C)CCC[C@H](C)CCCC(C)C)O2	10 nM (inactive)	–	–	–	–
CC(=O)Oc1ccc(C(c2ccc(OC(C)=O)cc2)c2ccccn2)cc1	10 nM (inactive)	44 AU (inactive)	-0.393 (inactive) and -0.251 (inactive) and -0.144 (inactive)	-0.124 and -0.26 and 0.348	-0.6 (inactive)
CC(=O)Nc1cccc(O)c1	10 nM (inactive)	64 AU (inactive)	–	–	–
COC(=O)[C@@H](N)CS	10 nM (inactive)	52 AU (inactive)	–	–	–
Clc1ccc2c(c1)CCc1cccnc1C2=C1CCNCC1	10 nM (inactive)	32 AU (inactive) and 40 AU (inactive)	-0.116 (inactive) and -0.424 (inactive) and -0.172 (inactive)	-0.231 and 0.543 and -0.35	-1.23 (inactive) and -1.54 (inactive)
Cc1ccc(C(C)C)cc2c(C)ccc1-2	–	128 AU (inactive)	–	–	–
COC(=O)C1=C(C)NC(C)=C(C(=O)OCC(C)C)C1c1ccccc1[N+](=O)[O-] (stereo unspecified)	10 nM (inactive)	72 AU (inactive)	-0.516 (inactive) and 0.43 (inactive) and -1.18 (inactive)	0.274 and 1.45 and 0.961	-1.86 (inactive) and -2 (inactive)
N[C@@H](CCC(=O)N[C@@H](CS)C(=O)NCC(=O)O)C(=O)O	22 nM (inactive)	68 AU (inactive)	–	–	–
O=C1OCCN1/N=C/c1ccc([N+](=O)[O-])o1	10 nM (inactive)	56 AU (inactive)	–	–	–
CCc1nn(CCCN2CCN(c3cccc(Cl)c3)CC2)c(=O)n1CCOc1ccccc1	10 nM (inactive)	–	-0.135 (inactive) and 0.202 (inactive)	-0.202 and -0.42	-1.88 (inactive) and -0.63 (inactive) and -2.48 (inactive)
O=C1C(=O)c2ccccc2C(O)=C1C1CCC(c2ccc(Cl)cc2)CC1 (stereo unspecified)	10 nM (inactive)	56 AU (inactive)	-0.28 (inactive) and 0.215 (inactive) and 0.186 (inactive)	-0.105 and 0.155 and 0.7	-0.055 (inactive)
COc1ccc(CN2CCN(C(c3ccc(F)cc3)c3ccc(F)cc3)CC2)c(OC)c1OC	10 nM (inactive)	–	-0.49 (inactive) and -0.685 and -0.348 (inactive)	-0.282 and 2.06 and 1.06	-1.88 (inactive) and -2.46 (inactive)
O=C(O)[C@@H](O)[C@H](O)[C@H](O)[C@@H](O)C(=O)O	–	52 AU (inactive)	–	–	–
O=c1[nH]cnc2nc[nH]c12	–	60 AU (inactive)	–	–	–
CN1CCC[C@@H]1CCO[C@](C)(c1ccccc1)c1ccc(Cl)cc1	10 nM (inactive)	32 AU (inactive)	-0.745 (inactive) and -0.186 (inactive)	0.0285 and -0.556	-0.775 (inactive) and -1.7 (inactive)
CCCCCCOc1ccccc1C(N)=O	10 nM (inactive)	48 AU (inactive)	–	–	–
Oc1ccc(Cl)cc1Cc1cc(Cl)ccc1O	10 nM (inactive)	72 AU (inactive)	–	–	–
C[C@@H]1CC[C@@]2(OC1)O[C@H]1C[C@H]3[C@@H]4CC[C@H]5C[C@@H](O)CC[C@]5(C)[C@H]4CC(=O)[C@]3(C)[C@H]1[C@@H]2C	–	52 AU (inactive)	–	–	–
CC(=O)OCC(=O)NCCCOc1cccc(CN2CCCCC2)c1	10 nM (inactive)	–	-0.52 (inactive) and 0.36 (inactive) and 0.133 (inactive)	-0.102 and 0.209 and -1.07	0.45 (inactive) and 0.22 (inactive)
O=C(CCCN1CCN(c2ccccn2)CC1)c1ccc(F)cc1	10 nM (inactive)	92 AU (inactive)	-0.275 (inactive) and -0.83 (inactive) and 0.232 (inactive)	-0.169 and 0.0955 and 0.456	-0.625 (inactive)
OCCOCCN1CCN(C2=Nc3ccccc3Sc3ccccc32)CC1	10 nM (inactive)	48 AU (inactive)	-0.365 (inactive) and 0.666 (inactive) and 0.0103 (inactive)	-0.209 and 0.244 and 1.08	-0.095 (inactive) and 0.115 (inactive)
C[C@@H]1C[C@H]2[C@@H]3CCC4=CC(=O)C=C[C@]4(C)[C@@]3(F)[C@@H](O)C[C@]2(C)[C@@]1(O)C(=O)COP(=O)(O)O	10 nM (inactive)	32 AU (inactive)	–	–	–
Nc1ccc(O)c(C(=O)O)c1	10 nM (inactive)	48 AU (inactive)	-0.293 (inactive) and -0.757 (inactive) and 0.532 (inactive)	0.059 and -0.214 and -0.391	0.62 (inactive) and 0.46 (inactive)
